Pf growth 96h: Primary qHTS for delayed death inhibitors of the malarial parasite plastid, 96 hour incubation. P. falciparum luciferase reporter growth, 96 h. Potency, µM (doses to about 28.7 µM), without a hit: at the top dose activity change, negative = inhibition, actives largely listed as inhibitors. AID 504834, 2011. hit rate 6.9% among 320,000; note: potency is the fitted concentration of half-maximal effect; % is set by controls: 0 for no effect and ±100 for the full control effect
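Parasite growth measured via integrated firefly luciferase reporter in P. falciparum. Infected erythrocytes at 2% hematocrit, 0.05% parasitemia final were treated 96 hours at 37 C under 5% CO2, and luminescence was read.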
HCV inhibitor: qHTS Assay for Inhibitors of Hepatitis C Virus (HCV); Potency, µM (doses to about 41.8 µM), for the others: at the top dose activity change, negative = inhibition, most hits filed as inhibitors; AID 651820, 2012; hit rate 3.4% among 340,000; Huh7.5.1 HCVcc-Cre infection, luciferase reporter, 44 h; note: potency is the fitted concentration of half-maximal effect; % is set by controls: 0 for no effect and ±100 for the full control effect
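Infectious HCVcc-Cre (~0.5 moi) was added to cells just after compound, with cells seeded 4 h earlier at 1,000 per well. Luciferase activity after 44 h culture reported infection; substrate was incubated 15 min at room temperature before reading.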
Shiga inhibitor: A qHTS for Small Molecule Inhibitors of Shiga Toxin; Vero cells, Shiga toxin protein synthesis inhibition reporter; inhibition, % at 38.7 µM; hit rate 9.2% among 290,000; in the data active = inhibition mostly above about 28%, no sharp cut-off; inactive = mostly below about 43%; note: 0% is about no effect
Cycloheximide cs: Cycloheximide Counterscreen for Small Molecule Inhibitors of Shiga Toxin | cell reporter, cycloheximide protein synthesis inhibition counterscreen | hit rate 12% among 300,000 | max response, %; in the data active = max response mostly above about 13%, no sharp cut-off; inactive = mostly below about 14%; note: read at 38.3 µM for the half of the compounds with a filed dose; 0% is about no effect
Pf growth 48h: Primary qHTS for delayed death inhibitors of the malarial parasite plastid, 48 hour incubation; hit rate 5.9% among 310,000; P. falciparum luciferase growth in erythrocytes, 48 h; AID 504832, 2011; Potency, µM (doses to about 28.7 µM), without a hit: at the top dose activity change, negative = inhibition, usual class: inhibitors; note: potency is the fitted concentration of half-maximal effect; % is set by controls: 0 for no effect and ±100 for the full control effect
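Compounds are pin-transferred into medium, infected erythrocytes (2% hematocrit, 0.1% parasitemia final) are added, and plates sit one parasite generation at 37 C in 5% CO2. Detection reagent is then added and luminescence measured.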
AMA1-RON2 inh: qHTS for Inhibitors of AMA1-RON; Towards Development of Antimalarial Drug Lead: Primary Screen. AlphaScreen AMA1-biotinylated RON2 peptide binding. Potency, µM (series often up to 58.2 µM), for the others: at the highest dose activity change, negative = inhibition, most hits filed as inhibitors. hit rate 0.2% among 360,000;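 note: potency is the fitted concentration of half-maximal effect; 0% = vehicle wells and -100% = peptide control; nearly all actives have a fitted effect of over 45% in size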
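AMA1 (3D7) with his tag at 25 nM final met compounds first, then biotinylated RON2 peptide at 25 nM; detection used donor plus acceptor beads, 10 µg/mL apiece, read by AlphaScreen after 30 min at room temperature.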
* hit, by the source's call; i = inactive; ? = inconclusive; nt = no result given; [ ] = dose if it differs, or a comment. In the library only some 21% were active in any assay of this set; here they are far more common. Unless noted, calls come from the whole dose curve; as a rule, active = well fitted curve in the direction sought with a large enough effect; inconclusive = small, poorly fitted or top-dose-only effect, or another doubt; inactive = no such curve, though single readings can be large; an effect the other way counts as inactive or inconclusive.

SMILES	Pf growth 96h	HCV inhibitor	Shiga inhibitor	Cycloheximide cs	Pf growth 48h	AMA1-RON2 inh
Clc1ccccc1OCCCOc1cccc2cccnc12	-74%	-7%	nt	37*	12%	-9%
O=C(N/N=C/c1ccc(OC(=O)c2ccccc2Br)cc1)c1ccccn1	?	2%	-16	-3	7%	98%
COc1ccc(Nc2nc(-c3sc(C)nc3C)cs2)cc1	32%	8.9µM*	14	13*	40%	-15%
O=C(N/N=C/c1ccc([N+](=O)[O-])s1)c1ccccc1Br	1.7µM*	11µM*	-29	-1	?	9%
Oc1ccc(CN2CCC(Cc3ccccc3)CC2)c2cccnc12	2%	?	22	5	?	-66%
COc1ccc(OC)c(-c2cc(C(=O)N3CCCc4ccccc43)no2)c1	?	?	4	10	?	0%
COc1ccc(C2/C=C\CN(C(=O)C3CC3)[C@H](Cc3ccccc3)C(=O)N2Cc2ccc(F)cc2)cc1 (stereo partly drawn)	?	-10%[8.37 µM]	-4	-4	10µM*	-11%
COc1ccc(NC(=O)c2cc(S(=O)(=O)N3CCCCC3)c[nH]2)cc1Cl	11%	5%	-4	1	?	0%
COC(=O)C1=C(C)N(Cc2ccccc2)C(=NCc2ccc(OC)cc2)N[C@H]1c1ccccc1	-4%	?	-4	-3	?	-2%
COc1ccc(C(=O)N/C(N)=N/c2nc3ccccc3o2)cc1	?	?	7	7	42%	69%
C=CCNC(=O)c1ccccc1NC(=O)c1ccc(Cl)c(S(=O)(=O)Nc2cc(C)ccc2C)c1	8.3µM*	13µM*	45	10	?	-1%
Cc1[nH]c2ccccc2c1/C=N/NC(=S)NC(C)C	?	10µM*	-11	12	-18%	30%
CCOc1cccc(C(=O)Nc2ccc(N3CCCC3)cc2)c1	0%	?	48	17*	0%	-13%
Cc1ncc(CO)c(/C=N/NC(=O)c2ccc(O)cc2)c1O	?	-15%	-10	12	2.1µM*	39%
N#CCC(=O)N/N=C\c1cccc(OC/C=C/c2ccccc2)c1	?	?	122*	53*	263%	0%
O=C(CSc1ncnc2c1oc1ccccc12)N1CCN(c2ccccc2)CC1	nt	-23%	nt	nt	nt	-10%
CCN(c1cccc(C)c1)S(=O)(=O)c1cn(CC(=O)OC)c2ccc([N+](=O)[O-])cc12	?	14%	5	18	7%	-10%
Oc1ccccc1C1C=C(c2ccc3c(c2)OCO3)NC(c2c(F)cccc2Cl)N1 (stereo not drawn)	nt	nt	97*	46*	nt	nt
COC(=O)c1cc(N=Nc2c(C)[nH]c3ccccc23)cc(C(=O)OC)c1	-7%	15%	-1	-2	-6%	7%
O=C(NC(=S)NCC1COc2ccccc2O1)c1ccccc1 (stereo not drawn)	?	-21%	11	7	3%	0%
COc1ccc2c(c1)OC(=O)CC2c1ccccc1C (stereo not drawn)	nt	nt	i	1	nt	nt
Cc1ccc(O)c(C=Nc2ccc3[nH]ncc3c2)c1	?	11%	-6	-1	16%	2%
Cc1ccc(C(=O)N/C(=C\c2ccc(-c3ccccc3[N+](=O)[O-])o2)C(=O)NCCCN2CCOCC2)cc1	2.9µM*	25µM*	26	11	1.9µM*	-9%
O=C(OCC(=O)N1CCC(Cc2ccccc2)CC1)c1ccccc1	57%	-2%	79*	55*	110%	-3%
CC1(C)CC(=O)c2c(O)cc(OCC(=O)N3CCN(c4ccc(F)cc4)CC3)cc2O1	?	?	14	9	?	-7%
SMILES	Pf growth 96h	HCV inhibitor	Shiga inhibitor	Cycloheximide cs	Pf growth 48h	AMA1-RON2 inh
CCN(Cc1ccccc1)C(c1ccc(C)cc1)c1nnnn1C(C)(C)C (stereo not drawn)	8.3µM*	4%	-16	-1	nt	-13%
COc1ccc(OC)c(NC(=O)CSc2ccc3nnc(-c4ccccn4)n3n2)c1	?	2%	-2	-2	?	29%
COc1ccccc1C(=O)NC(=S)N1CCCc2ccccc21	33%	-26%	164*	48*	40%	5%
N#CC12CCCCC1CC1CCCCC1(C#N)N2CCO (stereo not drawn)	63%[5.75 µM]	9%	7	-3	6%	-1%
Cc1cnc(N)c2c(=O)oc3ccccc3c12	4%	6.3µM*	22	1	nt	-2%
ClCc1nnc(-c2ccccc2)o1	16%	?	17	11	2.9µM*	9%
Cc1cc2ccccc2n2c(SCC(=O)N3CCOCC3)nnc12	?	9%	24	-4	9%	-3%
COc1ccc(-c2cn(-c3ccc(C)cc3C)c(=O)[nH]2)cc1OC	?	11µM*	16	5	10%	14%
O=C(O)c1ccccc1Nc1cc(Cl)cc(Cl)c1	nt	nt	-1	-2	nt	nt
O=C(Nc1ccc(Cl)cc1)NC1CCCCNC1=O (stereo not drawn)	27%	20%	46*	28*	69%	-10%
CC(=O)c1c(C)[nH]c(C(=O)CSc2ccc(F)cc2)c1C	117%	13µM*	98*	49*	91%	-2%
CCCCC1(CC(=O)OCC)C(=O)N(c2ccccc2)N(c2ccccc2)C1=O	15µM*	6%	-4	-2	?	-1%
CCOc1ccc2nc(NC(=O)c3ccccn3)sc2c1	-97%	?	45*	24*	-9%	48%
CCCCC(=O)N1C/C=C\C(c2ccc(OC)cc2)N(Cc2ccc(F)cc2)C(=O)[C@H]1Cc1ccccc1 (stereo partly drawn)	10µM*	?	3	14	12µM*	0%
Cc1ccsc1C(=O)N1CCC1(C)C(=O)NS(=O)(=O)c1ccc(C#N)cc1 (stereo not drawn)	nt	nt	nt	nt	nt	6%
Cc1ccccc1OCCC(=O)Nc1ccc2c(C)cc(=O)oc2c1	2%	-14%	-23	15	3%	-4%
CCSc1nnc(NC(=O)c2cnccn2)s1	-12%	18%	-3	-1	14%	93%
N#Cc1nc(-c2cccc3ccccc23)oc1NCC1CCCO1 (stereo not drawn)	4%	?	65*	52*	46%	-29%
